Screens: PubChem BioAssay, National Center for Advancing Translational Sciences (NCATS)
The list is not random: actives were taken first. Their share in the collection is about 19%.
HT1080-NT tox: qHTS for induction of synthetic lethality in tumor cells producing 2HG: qHTS for the HT-1080-NT fibrosarcoma cell line; Potency, µM (top dose mostly 46.1 µM), hits mostly cytotoxic; 360,000 compounds, 1.6% hits; HT-1080-NT fibrosarcoma viability, CellTiter-Glo ATP luminescence, 48 h;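 further: NT is the 2HG producing partner of a matched IDH1 knockdown line; nearly all actives have a fitted effect of over 55% in size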
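Fibrosarcoma NT cells, 750 per well in 5% FBS RPMI, were exposed to compound for 48 hours. Viability: CellTiter-Glo luminescence.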
ELG1 DNA repair: qHTS screen for small molecules that inhibit ELG1-dependent DNA repair in human embryonic kidney (HEK293T) cells expressing luciferase-tagged ELG1; HEK293T ELG1-luciferase reporter, luminescence, 16 h; DNA damage induced by 5-fluorouridine; Potency, µM (highest dose often 46.1 µM), actives largely listed as inhibitors; 330,000 compounds, 2.3% hits; further: nearly all actives have a fitted effect of over 55% in size
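DMSO vehicle served as the neutral condition. Each well held 2,000 cells given 5-fluorouridine plus compound; after 16 hr at 37 °C/5% CO2, ONE-Glo was added and luciferase measured 30 min later.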
TDP1 cell noCPT: qHTS for Inhibitors of human tyrosyl-DNA phosphodiesterase 1 (TDP1): qHTS in cells in absence of CPT; Potency, µM (doses to about 46.2 µM), hits mostly inhibitors; DT40 Tdp1-/- hTDP1 cells, no CPT, ATP luminescence, 48 h; AID 686978, 2013; 420,000 compounds, 15% hits; further: nearly all actives have a fitted effect of over 55% in size
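Chicken DT40 Tdp1-/- cells complemented with human TDP1, screened without camptothecin (DMSO vehicle only), 400 cells/well. Compounds pin-transferred, cells incubated at 37 °C for at least 48 hr. Growth read as ATP-dependent luminescence (CellTiter-Glo, 30 min at RT).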
IL-1B inflam inh: qHTS for Inhibitors of Inflammasome Signaling: IL-1-beta AlphaLISA Primary Screen | THP-1 LPS/ATP IL-1B secretion, AlphaLISA, 16 h; hits give low values | activity change, % at 57.5 µM | 360,000 compounds, 4.7% hits; in the data active means activity change below about -50%; inconclusive means mostly about -30% to -49%
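Secreted IL-1B measured by AlphaLISA bead assay after 16 h compound exposure of THP-1 cells; compounds (final up to 57.5 uM) added 1 h before LPS (250 ng/mL) and ATP (1.25 mM) stimulation; lower signal means less secretion.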
HT1080 IDH1KD tx: qHTS for induction of synthetic lethality in tumor cells producing 2HG: qHTS for the HT-1080-IDH1KD cell line; AID 686971, 2013; HT-1080 IDH1 knockdown viability, ATP luminescence, 48 h; Potency, µM (top dose mostly 46.1 µM), most hits filed as cytotoxic; 360,000 compounds, 2% hits
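Cytotoxicity counter-line: IDH1KD HT-1080, 48 h, CellTiter-Glo. Curves classed by r2, magnitude and activity.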
DT40 TDP1 CPT: qHTS for Inhibitors of human tyrosyl-DNA phosphodiesterase 1 (TDP1): qHTS in cells in presence of CPT | 420,000 compounds, 12% hits | chicken DT40 Tdp1-/-;hTDP1 cells + 20 nM CPT, ATP luminescence, 48 h | Potency, µM (highest dose often 46.2 µM), actives largely listed as inhibitors | AID 686979, 2013; further: nearly all actives have a fitted effect of over 55% in size
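Chicken DT40 Tdp1-/- cells complemented with human TDP1, 400 cells/well, exposed to compounds plus 20 nM camptothecin for at least 48 h at 37 C; viability read as ATP content by CellTiter-Glo luminescence.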
Numbers stand for hits; . = inactive; ? = inconclusive; / = no result shown; [ ] = dose if it differs, or a comment. Unless noted, the call rests on the fitted dose curve; in most records, active means well fitted curve in the direction sought with a large enough effect; inconclusive means small, poorly fitted or top-dose-only effect, or another doubt; inactive means no such curve, though single readings can be large; an effect the other way counts as inactive or inconclusive.

SMILES	HT1080-NT tox	ELG1 DNA repair	TDP1 cell noCPT	IL-1B inflam inh	HT1080 IDH1KD tx	DT40 TDP1 CPT
CCN(C(=O)COC(=O)c1cc(Cl)ccc1OC)c1c(N)n(Cc2ccccc2)c(=O)[nH]c1=O	.	.	.	.	.	.
CCOC(=O)c1c(S(=O)(=O)N2CCC(C(=O)NCc3cccc(OC)c3)CC2)c(C)n(C)c1C	/	/	.	/	/	.
COc1ccc(S(=O)(=O)n2nc(C)cc2C)cc1OC	.	.	.	.	.	.
CCN(Cc1ccccc1)S(=O)(=O)c1ccc(F)c(C(=O)Nc2cc(C(F)(F)F)ccc2Cl)c1	/	/	23.1µM	/	/	16.4µM
COc1c(C)cc(Br)cc1C(=O)NC(=S)NCc1ccco1	.	.	?	.	.	.
O=C(Nc1ccc(N2CCCC2)cc1)c1ccc(Cl)cc1Cl	.	?	.	.	.	.
Fc1ccc(Nc2ccnc(-c3ccoc3)n2)cc1	/	/	.	/	/	.
CCOC(=O)c1cn(CC2CC2)c2cc(F)c(F)cc2c1=O	.	.	.	.	.	.
O=C(NCC1CCCO1)c1nn2c(C(F)(F)F)cc(-c3ccc(Br)o3)nc2c1Br (stereo not drawn)	.	.	?	.	.	?
CCc1ccc(OCC(=O)NC(NC(=S)Nc2ccccc2)C(Cl)(Cl)Cl)cc1 (stereo not drawn)	16µM	.	?	?	16µM	?
CCCN1Cc2cccc(C(=O)NC(CC(=O)OCC)c3ccc(C)cc3)c2C1=O (stereo not drawn)	.	.	.	.	.	.
C=CCSc1nc2ccccc2c(=O)n1C1CCOC(C)(C)C1 (stereo not drawn)	.	.	23.1µM	.	.	16.4µM
CCOC(=O)c1ccc(NC(=O)Cn2nc(SC)c(S(=O)(=O)c3ccc(Cl)cc3)c2N)cc1	/	/	20.6µM	/	/	?
Cc1sc2ncnc(N3CCN(C(=O)c4ccco4)CC3)c2c1C	.	11.6µM	20.6µM	.	.	.
O=C1CC/C=C\C[C@@H](CC(=O)N(CCO)Cc2ccccc2)C(=O)NCCO1	.	?	.	.	.	.
Cn1c(=O)c([N+](=O)[O-])c(-n2ccnc2)c2ccccc21	16µM	.	4.1µM	-101	26µM	4.6µM
COc1ccc(OC)c(NC(=O)Nc2ccc(Cl)cc2)c1	.	.	.	-66	.	.
C=CCc1ccc(OCC(O)CN2CCc3ccccc3C2)c(OC)c1 (stereo not drawn)	.	.	?	.	?	.
Cc1ccc(C)c(NC(=O)Cn2c(=O)n(CCCS(=O)(=O)C3CCCCC3)c(=O)c3ccccc32)c1	/	/	?	/	/	.
O=C(Nc1cccc2ccccc12)c1csc(COCCO)n1	.	/	.	.	.	.
COC(=O)c1cc(OC)c(OC)cc1NC(=O)c1ccc2c(c1)CCN2S(=O)(=O)c1ccccc1	/	/	.	/	/	.
Cn1c2ccccc2c(=O)c2c(=O)n(C3CCCCC3)c(-c3ccco3)nc21	.	?	?	.	.	23.1µM
O=C(Nc1ccccc1N1CCCC1)C1CC(=O)N(Cc2ccccc2)C1 (stereo not drawn)	.	.	.	.	.	.
COc1ccc(-c2nn3c(-c4ccc(C)cc4)nnc3c3ccccc23)cc1	/	/	.	/	/	.
Cc1cc(/C=C(\C#N)C(=O)NCC2CCCO2)c(C)n1-c1ccc(Cl)cc1 (stereo not drawn)	.	?	?	.	?	10µM
SMILES	HT1080-NT tox	ELG1 DNA repair	TDP1 cell noCPT	IL-1B inflam inh	HT1080 IDH1KD tx	DT40 TDP1 CPT
CCCCCCn1c(=O)n2n(c1=O)[C@@H]1CN(S(=O)(=O)c3ccc(C)cc3)C[C@]1(O)[C@@H](OC(=O)NC1CCCC1)C2	.	/	?	.	.	?
O=C(Nc1cccc(S(=O)(=O)NC2=NCCCCC2)c1)c1cc(-c2ccco2)nc2ccccc12	?	.	9.2µM	.	.	?
CCCCNC(=O)Oc1ccc(C(=O)N2c3ccccc3NC(=O)C2C)cc1 (stereo not drawn)	.	.	?	.	.	.
CC1=C(C(=O)N(C)C)CC(CC(=O)NC(c2ccccc2)c2ccccc2)C(=O)N1Cc1ccc(C(C)(C)C)cc1 (stereo not drawn)	?	/	23µM	.	.	?
CCn1c(SCC(=O)N/N=C/c2ccccc2OCC(=O)O)nnc1-c1ccc(C)cc1	.	.	.	.	.	.
C=CC[C@@H](CC(=O)N(CCO)Cc1ccccc1)C(=O)N[C@H](COC(=O)[C@@H](CC=C)CC(=O)OC(C)(C)C)Cc1ccccc1	.	?	?	?	.	18µM
CC(C)(C)OC(=O)[C@H](Cc1ccccc1)NC(=O)c1[nH]cnc1C(=O)Nc1ccccc1F	.	/	15µM	?	?	18µM
COC(=O)c1ccc2c(=O)n(CCCCCC(=O)O)c(=O)[nH]c2c1	.	.	.	.	.	.
O=C(NCc1ccc2c(c1)OCO2)c1cc(-c2ccccn2)nc2ccccc12	.	?	?	-82	.	.
Cc1ccccc1OCCNC(=S)Nc1ccccc1	.	.	14.6µM	.	.	29.1µM
CC(=O)c1ccc(OC2(C)CCN(Cc3ccc4ccccc4c3)C2)cc1 (stereo not drawn)	.	/	?	.	.	.
O=C(O)C(=Cc1ccnc2ccccc12)C(=O)O	.	/	.	.	.	.
Cc1noc(C)c1S(=O)(=O)N1CCC(C(=O)N2CCN(c3ccccc3Cl)CC2)CC1	.	?	21µM	.	.	?
N/C(=N\O)c1ccc(NC(=O)c2ccc(Br)o2)cc1	.	?	?	.	.	18µM
CC(C)NC(=O)CN1C(=O)CCn2nc(-c3cn(C)c4ccccc34)cc21	/	/	.	/	/	.
c1ccc(Nc2nc(-c3ccccn3)cs2)cc1	.	/	7.3µM	?	.	13µM
Cc1cc(C)n(-c2ccc(NC(=O)C3CCCCN3C(=O)c3cc(C)oc3C)cc2)n1 (stereo not drawn)	.	.	?	.	.	15µM
CC(=O)Nc1ccc(Nc2nc(C)nc3c2oc2ccccc23)cc1	?	?	?	.	.	?
CN(/C=C/c1c([N+](=O)[O-])c(=O)n(C)c(=O)n1C)c1ccccc1	.	.	.	.	.	.
O=C(Nc1ccc(NC(=O)c2ccc(Cl)cc2Cl)cc1)c1ccc2c(c1)OCO2	.	.	.	.	.	.
CCC1CN(CCNC(=O)c2cn3cc(C)ccc3n2)Cc2cc(OC)ccc2O1 (stereo not drawn)	/	/	?	/	/	.[9.04 µM]
